Data reported in PubChem BioAssay AID1159580 (chemical genetic matrix, 2015).
Among all 5,500 compounds or so, about 2,000 (36%) were called active. Roughly 18% stayed inconclusive and do not appear here. No stated cut-off is given here; in the data, active means normalized growth mostly below about 0.91 (no sharp cut-off); inconclusive means no clear call, values can overlap the other calls; inactive means mostly above about 0.92. Some of the results follow.

Experiment: chemical genetic growth profiling, strain panel (AID 1159580);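 further: tested at 20 µM; growth read once vehicle control cultures reached saturation at 30 °C; 1 = growth at the plate median or of vehicle wells; lower values mean less growth of the strain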
Details: S. cerevisiae deletion strains, growth OD

Measured: normalized growth

O=C(OCc1ccc(Oc2ccc(Cl)cc2Cl)c([N+](=O)[O-])c1)c1ccc([N+](=O)[O-])o1
inactive: locus YAR019C, strain CDC15, hits give low values 0.98 | locus YBL105C, strain PKC1, hits give low values 0.975 | locus YBR135W, strain CKS1, hits give low values 0.981 | locus YBR136W, strain MEC1, hits give low values 0.961 | locus YBR160W, strain CDC28, hits give low values 0.97 | locus YDL017W, strain CDC7, hits give low values 0.979 | locus YDL028C, strain MPS1, hits give low values 0.958 | locus YDL101C, strain DUN1, hits give low values 0.98 | locus YDL108W, strain KIN28, hits give low values 0.969 | locus YDL132W, strain cdc53, hits give low values 0.974 | locus YDL214C, strain PRR2, hits give low values 1.01 | locus YDR052C, strain DBF4, hits give low values 0.99 | locus YDR054C, strain cdc34, hits give low values 0.968 | locus YDR226W, strain ADK1, hits give low values 0.97 | locus YDR477W, strain SNF1, hits give low values 0.971 | locus YER123W, strain YCK3, hits give low values 0.987 | locus YER133W, strain GLC7, hits give low values 0.995 | locus YFL009W, strain cdc4, hits give low values 0.956 | locus YFL029C, strain CAK1, hits give low values 0.978 | locus YFR003C, strain YPI1, hits give low values 0.985 | locus YFR019W, strain FAB1, hits give low values 0.99 | locus YFR028C, strain CDC14, hits give low values 0.969 | locus YGR040W, strain KSS1, hits give low values 0.977 | locus YGR052W, strain FMP48, hits give low values 1.07 | locus YGR092W, strain DBF2, hits give low values 0.957 | locus YHR030C, strain SLT2, hits give low values 0.916 | locus YHR079C, strain IRE1, hits give low values 0.997 | locus YHR082C, strain KSP1, hits give low values 1.04 | locus YHR205W, strain SCH9, hits give low values 0.93 | locus YIL147C, strain SLN1, hits give low values 0.977 | locus YJL095W, strain BCK1, hits give low values 0.993 | locus YJL128C, strain PBS2, hits give low values 0.896 | locus YJL157C, strain FAR1, hits give low values 0.987 | locus YJR016C, strain ILV3, hits give low values 0.982 | locus YJR066W, strain TOR1 (second series), hits give low values 0.971 | locus YJR066W, strain TOR1, hits give low values 0.972 | locus YKL048C, strain ELM1, hits give low values 0.991 | locus YKL067W, strain YNK1, hits give low values 1 | locus YKL101W, strain HSL1, hits give low values 0.983 | locus YKL193C, strain SDS22, hits give low values 0.986 | locus YKL203C, strain TOR2, hits give low values 1.07 | locus YLR113W, strain HOG1, hits give low values 0.999 | locus YLR133W, strain CKI1, hits give low values 0.985 | locus YLR403W, strain SFP1, hits give low values 0.962 | locus YML070W, strain DAK1, hits give low values 1 | locus YMR001C, strain CDC5, hits give low values 0.97 | locus YMR205C, strain PFK2 (second series), hits give low values 1.01 | locus YMR277W, strain FCP1, hits give low values 0.966 | locus YNL006W, strain LST8, hits give low values 0.986 | locus YNL020C, strain ARK1, hits give low values 0.996 | locus YNL161W, strain CBK1, hits give low values 0.987 | locus YNL183C, strain NPR1, hits give low values 1.07 | locus YNL207W, strain RIO2, hits give low values 0.982 | locus YNL222W, strain SSU72, hits give low values 0.976 | locus YNL307C, strain MCK1 (second series), hits give low values 0.987 | locus YOL078W, strain AVO1, hits give low values 0.985 | locus YOL136C, strain PFK27, hits give low values 1 | locus YOR061W, strain CKA2, hits give low values 0.975 | locus YOR119C, strain RIO1, hits give low values 1.03 | locus YOR231W, strain MKK1, hits give low values 0.957 | locus YOR329C, strain SCD5, hits give low values 0.982 | locus YPL031C, strain PHO85, hits give low values 0.974 | locus YPL153C, strain RAD53, hits give low values 0.976 | locus YPL204W, strain HRR25, hits give low values 0.983 | locus YPL209C, strain IPL1, hits give low values 0.983 | locus YPL256C, strain CLN2, hits give low values 0.993 | locus YPR025C, strain CCL1, hits give low values 0.979 | locus YPR106W, strain ISR1, hits give low values 0.972 | locus YPR111W, strain DBF20, hits give low values 0.958 | strain NNK1, hits give low values 0.983 | strain TSCII, hits give low values 0.968
